Reference: PubChem BioAssay (NCATS)
Inconclusive results are not listed. Activity calls are given as the source filed them. Unless noted, calls follow the shape of the dose curve; as a rule, active = well fitted curve in the direction sought with a large enough effect in the repeat runs; inconclusive = weak or mixed curves; inactive = no such curve, though single readings can be large; an effect the other way counts as inactive or inconclusive.

Experiments:
[1] = A High-Content qHTS Against Drug Library for the Identification of Small Molecules that Inhibit DYT1 Early Onset Primary Dystonia-Associated Cell Pathology (AID 1645839; calls by dose curve; also: series mostly up to about 46 µM)
Method in brief: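 Readout: %pathology, the punctate EGFP-TorsinA distribution from imaging, as the primary channel and cell count as the toxicity counterscreen. HEK293 Flp-In cells expressing delE TorsinA were induced with tetracycline and treated with compound for 48 h.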

[2] = target: Cytochrome P450 2D6 (Homo sapiens) (UniProt P10635); experiment: Cytochrome P450 family 2 subfamily D member 6 (CYP2D6) small molecule antagonists: luciferase biochemical (cell-free) qHTS assay (AID 1645840); also: series mostly up to about 57 µM; nearly all actives have a fitted effect of over 55% in size
Method in brief: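 P450-Glo luminescent screen: recombinant CYP2D6 enzyme–proluciferin substrate mix preincubated with compound 10 min at room temperature, then NADPH regeneration added for 1 h at room temperature. Detection reagent added for 20 min; luciferin light read as relative luminescence units.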

[3] = target: Cytochrome P450 2C9 (Homo sapiens) (UniProt P11712); experiment: Cytochrome P450 family 2 subfamily C member 9 (CYP2C9) small molecule antagonists: luciferase biochemical (cell-free) qHTS assay (AID 1645842); also: series mostly up to about 57 µM; nearly all actives have a fitted effect of over 55% in size
Method in brief: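 Luminescence, after 20 min with luciferin detection reagent, reflected CYP2C9 turnover during a 1 h NADPH-driven reaction at 37C. Enzyme-substrate mix contained 0.4% bovine serum albumin and was preincubated with compound 10 min at room temperature.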

Measured: Potency

Cytochrome P450 2D6 (Homo sapiens), sequence (P10635 whole entry, looked up): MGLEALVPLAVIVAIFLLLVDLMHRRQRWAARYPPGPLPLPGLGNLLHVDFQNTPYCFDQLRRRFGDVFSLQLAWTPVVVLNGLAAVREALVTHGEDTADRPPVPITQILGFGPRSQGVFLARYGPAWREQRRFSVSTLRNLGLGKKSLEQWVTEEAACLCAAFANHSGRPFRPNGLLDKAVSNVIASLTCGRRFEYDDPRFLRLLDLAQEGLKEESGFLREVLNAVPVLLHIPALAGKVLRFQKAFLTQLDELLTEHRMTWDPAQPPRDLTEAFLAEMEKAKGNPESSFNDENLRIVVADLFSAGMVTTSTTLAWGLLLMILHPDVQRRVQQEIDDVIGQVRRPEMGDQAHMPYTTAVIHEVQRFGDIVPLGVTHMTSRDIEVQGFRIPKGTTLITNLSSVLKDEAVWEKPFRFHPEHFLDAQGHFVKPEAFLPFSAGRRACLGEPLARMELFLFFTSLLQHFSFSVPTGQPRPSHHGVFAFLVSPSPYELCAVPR
Cytochrome P450 2C9 (Homo sapiens), sequence (P11712 whole entry, looked up): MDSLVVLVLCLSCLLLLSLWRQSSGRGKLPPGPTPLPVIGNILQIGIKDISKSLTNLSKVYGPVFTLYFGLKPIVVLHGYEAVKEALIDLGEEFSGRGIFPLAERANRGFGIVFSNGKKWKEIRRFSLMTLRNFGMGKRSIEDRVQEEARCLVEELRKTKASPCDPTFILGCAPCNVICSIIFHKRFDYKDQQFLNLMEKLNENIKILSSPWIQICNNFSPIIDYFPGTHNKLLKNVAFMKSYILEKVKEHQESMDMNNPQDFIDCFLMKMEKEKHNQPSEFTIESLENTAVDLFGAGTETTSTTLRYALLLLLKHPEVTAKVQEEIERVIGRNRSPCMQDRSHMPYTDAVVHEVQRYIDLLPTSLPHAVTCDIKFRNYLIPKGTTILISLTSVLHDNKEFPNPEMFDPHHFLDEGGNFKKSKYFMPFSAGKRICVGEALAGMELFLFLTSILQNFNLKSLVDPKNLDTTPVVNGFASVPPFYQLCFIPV

O=C(O)C(=O)Nc1cccc(-c2nn[nH]n2)c1
inactive: [1] | [2] | [3]

CC(=O)c1ccc(O)c(C(N)=O)c1
inactive: [1] | [2] | [3]

C1N2CN3CN1CN(C2)C3
inactive: [1] | [2] | [3]

CCOC(=O)C(O)c1ccccc1 (configuration not stated)
inactive: [1] | [2] | [3]
